Data published in PubChem BioAssay (EPA / NIEHS).
Results filed as inconclusive are left out. Active and inactive are the calls of the source. Rule for the calls, unless noted: active = hit-call score of the fitted dose curve at least 0.9, where 1 is the maximum; inactive = score below 0.9.

Legend:
SERPINA7 (gene 6906) = assay: CCTE_GLTED_hTBG: CCTE's human Thyroxine-binding Globulin (TBG) Inhibition Assay, Great Lakes Toxicology and Ecology Division (GLTED) Lab (AID 2284343; active = hit-call score of the fitted dose curve at least 0.9, where 1 is the maximum;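 note: active chemicals lower fluorescence versus DMSO baseline by displacing probe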)
In short: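 Fluorescence (ex 380/em 475) reports ANSA displaced from human TBG after a 2 h incubation with test chemical, without cells. Loss of signal indicates displacement, with DMSO serving as baseline.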

[1] = CCTE_Padilla_ZF_Score.Craniofacial: CCTE's 144 Hour Post-fertilization zebrafish Assay Score for Craniofacial Malformation, Padilla Lab (AID 2284405)
In short: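 Craniofacial defects were scored at 6 dpf by two blinded observers using stereomicroscopy. Exposure of wild-type embryos began at 6–8 hpf in sealed wells of 10% Hanks' solution at 26C, with chemical removed by rinsing at 5 dpf.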

[2] = CCTE_Padilla_ZF_Score.Edema: CCTE's 144 Hour Post-fertilization zebrafish Assay Score for Edema Malformation, Padilla Lab (AID 2284406)
In short: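 Edema scored at 6 dpf by two blinded observers under a stereo microscope, in single outbred wild-type larvae exposed from 6-8 hpf in sealed wells (Hanks', 26C, 14:10 h light) and chemical-free after a 5 dpf rinse.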

[3] = CCTE_Padilla_ZF_Score.Spine: CCTE's 144 Hour Post-fertilization zebrafish Assay Score for Spine Malformation, Padilla Lab (AID 2284407)
In short: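 Spine malformation scored at 6 dpf by two independent blinded observers under stereomicroscope, after static sealed exposure from 6–8 hpf at 26C in Hanks' solution with rinse on 5 dpf. Positive-direction fit against DMSO control.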

IYD (gene 389434) = assay: CCTE_GLTED_hIYD: CCTE's human Iodotyrosine Deiodinase (xIYD) Inhibition Assay, Great Lakes Toxicology and Ecology Division (GLTED) Lab (AID 2284317; active = hit-call score of the fitted dose curve at least 0.9, where 1 is the maximum;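 note: cell-free human IYD enzyme made in baculovirus insect cells; iodide freed from monoiodotyrosine measured by cerium arsenite color change at 420 nm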)
In short: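 Cell-free; baculovirus/insect-cell hIYD + MIT substrate + chemical, 3 h. Dowex column cleanup, then Ce4+/As3+ Sandell-Kolthoff read at A420 nm. Triplicate plates; normalized to 3-nitro-L-tyrosine (positive) and DMSO/NaOH (solvent).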

[4] = CCTE_Deisenroth_5AR_NBTE_donor: CCTE's 5alpha-reductase NanoBRET Target Engagement Assay […], Deisenroth Lab (AID 2284319); settings: actives raise or lower the signal
In short: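 HEK293T cells were reverse transfected with an SRD5A2-NanoLuc vector for 20 h, exposed to test chemical (8 points, 10 nM - 29.9 uM) for 3 h, then testosterone tracer for 2 h more. Donor luminescence (460 nm) was read; bidirectional fit versus DMSO.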

[5] = CCTE_Deisenroth_5AR_NBTE_acceptor: CCTE's 5alpha-reductase NanoBRET Target Engagement Assay - Autofluorescence Screen, Deisenroth Lab (AID 2284321); settings: actives raise or lower the signal;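 note: compound fluorescence in the acceptor channel under 460 nm excitation flags autofluorescence artifacts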
In short: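 Using three independent plate-reader runs, nominal 100 uM chemicals were checked for intrinsic fluorescence (ex 460 nm). DMSO defined the baseline for bidirectional fitting.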

SRD5A2 (gene 6716) = assay: CCTE_Deisenroth_5AR_NBTE_ratio: CCTE's 5alpha-reductase NanoBRET Target Engagement Assay - Ratio, Deisenroth Lab (AID 2284322); settings: actives raise or lower the signal
In short: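 SRD5A2-NanoLuc HEK293T; cmpd 10 nM-29.9 uM, 3 h preinc + testosterone tracer 2 h; NanoBRET ratio 650/460; bidirectional fit vs DMSO.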

[6] = IUF_NPC2-5_cell_number_120hr: Cell Number Assessment at 120 hours in the Leibniz Research Institute for Environmental Medicine (IUF) Neural Progenitor Cell Migration and Differentiation Assay (NPC2-5) (AID 2284308);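 note: count of Hoechst-stained nuclei in migration zone around plated human neural progenitor spheres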
In short: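 Seven-point serial dilutions plus solvent control were applied to plated 0.3 mm hNPC spheres at differentiation start, with medium half-replaced at day 3. Nuclei positive for Hoechst in the migration zone were enumerated at 120 h.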

[7] = IUF_NPC2-5_viability_120hr: Viability Assessment at 120 hours in the Leibniz Research Institute for Environmental Medicine (IUF) Neural Progenitor Cell Migration and Differentiation Assay (NPC2-5) (AID 2284312)
In short: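 Alamar blue resorufin fluorescence read after 5 days of differentiation, with compound present from day 0 and replenished at day 3. Primary hNPC spheres on laminin-coated plates, 37C; seven concentrations plus solvent control, fitted against DMSO.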

[8] = CCTE_Mundy_HCI_iCellGluta_NOG_NeuriteLength: CCTE's Neurite Outgrowth Assay in iCellGluta cells for Neurite Length, Mundy Lab (AID 2284318; active = hit-call score of the fitted dose curve at least 0.9, where 1 is the maximum)
In short: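 Automated high-content imaging of betaIII-tubulin (Alexa Fluor-488) and Hoechst-stained cells gave neurite length, normalized to the DMSO baseline.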

[9] = IUF_NPC1_cytotoxicity_72hr: Cytotoxicity Assessment at 72 hours in the Leibniz Research Institute for Environmental Medicine (IUF) Neural Progenitor Cell Proliferation Assay (NPC1) (AID 2284332; active = hit-call score of the fitted dose curve at least 0.9, where 1 is the maximum;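 note: rising LDH signal means more cytotoxicity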)
In short: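 LDH in supernatant, resazurin→resorufin fluorescence (RFU), 72 h exposure, no re-dosing. Cells: primary hNPC spheres, one per well, EGF+FGF medium, 37C/5% CO2, pH 7.2-7.6. Fit: positive direction vs baseline and dynamic range.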

[10] = CCTE_Mundy_HCI_iCellGluta_NOG_NeuronCount: CCTE's Neurite Outgrowth Assay in iCellGluta cells for Neuron Count, Mundy Lab (AID 2284340; active = hit-call score of the fitted dose curve at least 0.9, where 1 is the maximum;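 note: cells fixed about 48 h after compound addition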)
In short: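 Neuron count read by automated high-content imaging of Hoechst 33342 and betaIII-tubulin/Alexa Fluor-488 labelling in human iPSC glutamatergic neurons. Activity fitted relative to DMSO.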

[11] = CCTE_Mundy_HCI_iCellGluta_NOG_NeuriteCount: CCTE's Neurite Outgrowth Assay in iCellGluta cells for Neurite Count, Mundy Lab (AID 2284342; active = hit-call score of the fitted dose curve at least 0.9, where 1 is the maximum;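 note: chemical exposure about 48 hours starting 2 hours after plating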)
TTR (gene 7276) = assay: CCTE_GLTED_hTTR_0.5uM: CCTE's human Transthyretin (hTTR) Inhibition Assay, with 0.5uM TTR, Great Lakes Toxicology and Ecology Division (GLTED) Lab (AID 2284320)
In short: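 Probe (ANSA) displacement from 0.5 uM human transthyretin was followed by fluorescence (ex 380, em 475) after a 2 h incubation with chemical. Activity was scored as signal loss and fitted positively relative to DMSO.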

[12] = TAMU_PeakParms_SingleDonor1434_Asystole: Texas A&M University (TAMU) 1.5-hr Human Induced Pluripotent Stem Cell (iPSC)-derived Cardiomyocytes Calcium (Ca+2) Flux Assay for Cardiotoxicity: Asystole (quiescence of beating) (AID 2284328; active = hit-call score of the fitted dose curve at least 0.9, where 1 is the maximum)
In short: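 Average Ca2+-flux peak frequency (beats/s) was recorded in single-donor iPSC-derived cardiomyocytes after 90 min exposure (0.2–100 uM final, 0.5% DMSO). Asystole POD set as EC95 against DMSO, no preprocessing.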

[13] = tested on: Brachyury (BRA) Protein Expression, Deisenroth Lab, TBXT (gene 6862); assay: CCTE_Deisenroth_DEVTOX-GLR_legacy_Bra: (Legacy) CCTE's DevTox GLR-Endo Assay Evaluation of Brachyury (BRA) Protein Expression, Deisenroth Lab (AID 2284329)
In short: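 Percent Bra-positive cells, scored by high-content imaging against a threshold of 5x BMAD over the undifferentiated control median, with the 0.2% DMSO median subtracted. RUES2-GLR cultures were dosed twice at 24 h intervals across a 48 h differentiation, at 1 nM–200 uM in ten steps, with n=4 replicates.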

[14] = CCTE_Deisenroth_DEVTOX-GLR_legacy_CellCount: (Legacy) Viability Assessment in CCTE's DevTox GLR-Endo Assay, Deisenroth Lab (AID 2284331); settings: actives raise or lower the signal
In short: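 RUES2-GLR human pluripotent cells were seeded 24 h, then differentiated 48 h with two compound doses at 24 h intervals (10-point, 1 nM - 200 uM). Fixed nuclei were imaged and counted; bidirectional fitting versus 0.2% DMSO.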

[15] = tested on: SRY-box transcription factor 17 (SOX17) Protein Expression, Deisenroth Lab, SOX17 (gene 64321); assay: CCTE_Deisenroth_DEVTOX-GLR_legacy_Sox17: (Legacy) CCTE's DevTox GLR-Endo Assay Evaluation of SRY-box transcription factor 17 (SOX17) Protein Expression, Deisenroth Lab (AID 2284341); settings: actives raise or lower the signal
In short: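 Percent SOX17-positive cells, scored by high-content imaging as mean intensity exceeding pluripotent-control median by 5x BMAD, divided by cell count. Human RUES2-GLR endoderm differentiation, 48 h, two exposures 24 h apart, 1 nM–200 uM; DMSO-referenced bidirectional fitting.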

[16] = tested on: SRY-box transcription factor 2 (SOX2) Protein Expression, Deisenroth Lab, SOX2 (gene 6657); assay: CCTE_Deisenroth_DEVTOX-GLR_legacy_Sox2: (Legacy) CCTE's DevTox GLR-Endo Assay Evaluation of SRY-box transcription factor 2 (SOX2) Protein Expression, Deisenroth Lab (AID 2284346)
In short: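 Percent Sox2-positive cells was scored by high-content imaging of 5 fields per well. Positivity cutoff was 5x BMAD over the directed endoderm control, and the DMSO median was subtracted. Cells were RUES2-GLR, dosed twice at 24-h intervals over 48 h of differentiation (1 nM-200 uM).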

O=CCc1ccccc1
AC50 (SERPINA7 (gene 6906)): 14.2 µM (active)

FC(F)(F)COCC(F)(F)F
outcome [1]: inactive | outcome [2]: inactive | outcome [3]: inactive

CCCCC(CC)COC(=O)c1ccc(O)cc1 (stereo unspecified)
AC50 (IYD (gene 389434)): 44.3 µM (active) | AC50 (SERPINA7 (gene 6906)): 5.72 µM (active)

Nc1ccccc1[N+](=O)[O-]
outcome [4]: inactive | outcome [5]: inactive | AC50 (SRD5A2 (gene 6716)): 50 µM (active)

Cc1cc(S(=O)(=O)O)ccc1N=Nc1c(O)ccc2ccccc12
AC50 [4]: 18.3 µM (active) | outcome [5]: inactive | AC50 (SRD5A2 (gene 6716)): 25 µM (active)

COCCOCCOCCO
outcome [6]: inactive | outcome [7]: inactive | outcome [8]: inactive | outcome [9]: inactive | outcome [10]: inactive | outcome [11]: inactive

O=[N+]([O-])c1ccc(O)cc1C(F)(F)F
outcome [4]: inactive | outcome [5]: inactive | AC50 (SRD5A2 (gene 6716)): 50 µM (active) | AC50 (SERPINA7 (gene 6906)): 28.2 µM (active)

N[C@@H](Cc1cc(I)c(Oc2cc(I)c(O)c(I)c2)c(I)c1)C(=O)O
AC50 (TTR (gene 7276)): 0.205 µM (active) | AC50 (SERPINA7 (gene 6906)): 0.0273 µM (active)

C[C@H]1O[C@@H](O[C@H]2[C@@H](O)C[C@H](O[C@H]3[C@@H](O)C[C@H](O[C@H]4CC[C@@]5(C)[C@H](CC[C@@H]6[C@@H]5C[C@@H](O)[C@]5(C)[C@@H](C7=CC(=O)OC7)CC[C@]65O)C4)O[C@@H]3C)O[C@@H]2C)C[C@H](O)[C@@H]1O
outcome [4]: inactive | outcome [5]: inactive | AC50 (SRD5A2 (gene 6716)): 0.354 µM (active)

CCc1cc(Cc2cc(CC)cc(C(C)(C)C)c2O)c(O)c(C(C)(C)C)c1
AC50 (IYD (gene 389434)): 102 µM (active)

BrCc1cccc(Oc2ccccc2)c1
AC50 (SERPINA7 (gene 6906)): 23.3 µM (active)

COCCc1ccc(OCC(O)CNC(C)C)cc1 (stereo unspecified)
outcome [6]: inactive | outcome [7]: inactive | outcome [8]: inactive | outcome [9]: inactive | outcome [10]: inactive | outcome [11]: inactive

Clc1ccc(C(c2ccccc2Cl)C(Cl)Cl)cc1 (stereo unspecified)
outcome [4]: inactive | outcome [5]: inactive | outcome (SRD5A2 (gene 6716)): inactive | AC50 (SERPINA7 (gene 6906)): 1.79 µM (active)

CCCCCCC(CO)CCCC (stereo unspecified)
AC50 (SERPINA7 (gene 6906)): 24.2 µM (active)

C=C[Si]1(C)O[Si](C)(C=C)O[Si](C)(C=C)O[Si](C)(C=C)O1 (stereo unspecified)
outcome (SERPINA7 (gene 6906)): inactive

CC(C)NCC(O)COc1ccc(CC(N)=O)cc1 (stereo unspecified)
outcome [12]: inactive

[O-]n1ccccc1=S.[O-]n1ccccc1=S.[Zn+2]
outcome [4]: inactive | outcome [5]: inactive | outcome (SRD5A2 (gene 6716)): inactive

O=C(Nc1ccc2c(O)c(N=Nc3ccc(N=Nc4ccc(S(=O)(=O)O)cc4)cc3)c(S(=O)(=O)O)cc2c1)c1ccccc1
AC50 (IYD (gene 389434)): 91.3 µM (active) | AC50 [4]: 9.98 µM (active) | outcome [5]: inactive | AC50 (SRD5A2 (gene 6716)): 11.6 µM (active) | AC50 (SERPINA7 (gene 6906)): 16.6 µM (active)

COc1ccc(N=Nc2cc(C)c(N=Nc3ccc(S(=O)(=O)O)cc3)cc2OC)cc1
outcome (IYD (gene 389434)): inactive | AC50 [4]: 50 µM (active) | AC50 [5]: 40.6 µM (active) | AC50 (SRD5A2 (gene 6716)): 87 µM (active) | AC50 (SERPINA7 (gene 6906)): 35.5 µM (active)

CS(=O)(=O)OCCCCOS(C)(=O)=O
outcome [13]: inactive | AC50 [14]: 14.6 µM (active) | AC50 [15]: 47.3 µM (active) | AC50 [16]: 77 µM (active)

Oc1ccc2cc(SSc3ccc4cc(O)ccc4c3)ccc2c1
AC50 (IYD (gene 389434)): 56.9 µM (active) | AC50 (SERPINA7 (gene 6906)): 0.423 µM (active)

O=C(c1ccccc1)C(O)c1ccccc1 (stereo unspecified)
AC50 (SERPINA7 (gene 6906)): 15.9 µM (active)

CC(=O)O[C@H]1C[C@@H]2CC[C@@]1(C)C2(C)C
outcome [4]: inactive | outcome [5]: inactive | outcome (SRD5A2 (gene 6716)): inactive

COc1ccccc1N=Nc1c(S(=O)(=O)O)cc2cc(S(=O)(=O)O)cc(NC(C)=O)c2c1O
AC50 (IYD (gene 389434)): 94.8 µM (active)
